Values without a mark were called inactive. Results filed as inconclusive are left out. Entries that show only a call come without a potency. The source made the active and inactive calls. Unless noted, calls follow the shape of the dose curve; as a rule, active = well fitted curve in the direction sought with a large enough effect in the repeat runs; inconclusive = weak or mixed curves; inactive = no such curve, though single readings can be large; an effect the other way counts as inactive or inconclusive.
Legend:
[1] = qHTS RealTime-Glo MT Cell Viability Assay in HEK293 cells - 0 hour (AID 1224880); also: top concentration of the series differs between compounds; nearly all actives have a fitted effect of over 45% in size
Summary of the method: (§1)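 Measured as luminescence from the same continuously cultured HEK293 wells at successive time points (0, 8, 16, 24, 32, 40 h) after compound addition. Reagent present from seeding; dosing at 5 h; incubation 37 C.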

[2] = A CellTox Green Cytotoxicity Assay to monitor cytotoxicity in HEK293 cells - 32 hour (AID 1224881); also: nearly all actives have a fitted effect of over 40% in size
Summary of the method: (§2)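 Homogeneous no-lysis format: HEK293 cell suspension mixed with CellTox Green reagent, seeded, incubated 5 h at 37 C/5% CO2, then dosed by pintool with compound in DMSO.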

[3] = A CellTox Green Cytotoxicity Assay to monitor cytotoxicity in HepG2 cells - 0 hour (AID 1224882); also: nearly all actives have a fitted effect of over 35% in size
Summary of the method: (§3)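 Fluorescent DNA-binding dye, 600 HepG2 cells/well, 5 h preincubation then compound in DMSO; same plates read at 0–40 h, 37 C.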

[4] = A CellTox Green Cytotoxicity Assay to monitor cytotoxicity in HepG2 cells - 32 hour (AID 1224883); also: nearly all actives have a fitted effect of over 50% in size
Summary of the method: as §3

[5] = A CellTox Green Cytotoxicity Assay to monitor cytotoxicity in HEK293 cells - 8 hour (AID 1224884); also: nearly all actives have a fitted effect of over 35% in size
Summary of the method: as §2

[6] = qHTS RealTime-Glo MT Cell Viability Assay in HepG2 cells - 16 hour (AID 1224885); also: nearly all actives have a fitted effect of over 50% in size
Summary of the method: (§4)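 Real-time, nonlytic viability: 600 HepG2 cells/well mixed with NanoLuc enzyme plus prosubstrate; 5 h settle, compound (DMSO) added by pintool; luminescence monitored over 40 h at 37 C.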

[7] = qHTS RealTime-Glo MT Cell Viability Assay in HEK293 cells - 24 hour (AID 1224886); also: top concentration of the series differs between compounds; nearly all actives have a fitted effect of over 50% in size
Summary of the method: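 Cells + reagent dispensed (600 cells/well, HEK293) → 5 h at 37 C/5% CO2 → 23 nL compound in DMSO pinned → 40 h at 37 C → luminescence read at 0, 8, 16, 24, 32, 40 h.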

[8] = qHTS RealTime-Glo MT Cell Viability Assay in HEK293 cells - 8 hour (AID 1224887); also: top concentration of the series differs between compounds; nearly all actives have a fitted effect of over 50% in size
Summary of the method: as §1

[9] = A CellTox Green Cytotoxicity Assay to monitor cytotoxicity in HEK293 cells - 16 hour (AID 1224888); also: nearly all actives have a fitted effect of over 35% in size
Summary of the method: as §2

[10] = qHTS RealTime-Glo MT Cell Viability Assay in HepG2 cells - 0 hour (AID 1224889); also: nearly all actives have a fitted effect of over 50% in size; also: potency is read from the fitted curve at half-maximal effect
Summary of the method: as §4

[11] = A CellTox Green Cytotoxicity Assay to monitor cytotoxicity in HepG2 cells - 8 hour (AID 1224890); also: nearly all actives have a fitted effect of over 45% in size
Summary of the method: as §3

[12] = qHTS assay to identify small molecule antagonists of the androgen receptor (AR) signaling pathway using the MDA cell line in the presence of 0.5 nM R1881 - cell viability counter screen (AID 1259242); also: nearly all actives have a fitted effect of over 45% in size
Summary of the method: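 Human breast carcinoma MDA-kb2 cells, cultured without CO2, receive compounds alongside 0.5 nM (final) R1881 agonist. After 16 hr at 37C, viability is taken as live-cell protease signal.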

[13] = molecular target: Androgen receptor (Homo sapiens) (UniProt P10275); assay: qHTS assay to identify small molecule antagonists of the androgen receptor (AR) signaling pathway using the MDA cell line in the presence of 0.5 nM R1881 (AID 1259243); also: nearly all actives have a fitted effect of over 50% in size; also: potency is read from the fitted curve at half-maximal effect
Summary of the method: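 Cells: MDA-kb2 (MMTV-luc). Stimulus: 0.5 nM R1881. Time: 16 hr, 37C, no CO2. Detection: ONE-Glo luminescence after 30 min at RT.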

[14] = qHTS assay to identify small molecule HDAC inhibitors (AID 1259364); also: potency is read from the fitted curve at half-maximal effect;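 also: wild-type HCT-116 cells with endogenous class I/II HDAC activity; nearly all actives have a fitted effect of over 45% in size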; as to activity change, negative = inhibition: top concentration of the series differs between compounds
Summary of the method: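 After a 2 hr compound incubation (37C, 5% CO2), HCT-116 cells seeded at 1,500/well the day before received HDAC-Glo reagent; signal read as luminescence after 30 min at room temperature.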

[15] = qHTS assay to identify small molecule HDAC inhibitors - cell viability counter screen (AID 1259365)
Summary of the method: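 To flag cytotoxic hits, 1,500 wild-type HCT-116 cells per well, plated the day before, receive test compounds for 2hr at 37 C before CellTiter-Glo reagent and a luminescence read.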

[16] = qHTS assay to identify small molecule agonists of the sonic hedgehog signaling (Shh) pathway - cell viability counter screen (AID 1259366); also: nearly all actives have a fitted effect of over 50% in size
Summary of the method: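 Fluorescence from CellTiter-Fluor reports live cells in this counter screen. NIH/3T3-derived Gli1-Luc reporter cells receive test compounds for 24hr at 37C; reagent goes in at 23hr.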

[17] = qHTS assay to identify small molecule antagonists of the sonic hedgehog signaling (Shh) pathway - cell viability counter screen (AID 1259367); also: nearly all actives have a fitted effect of over 55% in size
Summary of the method: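 Fluorescence read-out (CellTiter-Fluor, 1 hr at 37C) taken after 23 hr compound treatment of 3T3 Gli1-Luc cells stimulated with conditioned medium. Cells were seeded at 2,000 per well and pre-incubated 4 hr.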

[18] = qHTS assay to identify small molecule antagonists of the estrogen receptor alpha (ER-alpha) signaling pathway using the BG1 cell line in the presence of 0.1 nM 17-beta-estradiol - cell viability counter screen (AID 1259241); also: nearly all actives have a fitted effect of over 40% in size
Summary of the method: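 CellTiter-Fluor read (30 min, 37C) on ER-alpha/ERE-luc VM7Luc4E2 cells; 22 hr compound treatment; agonist 0.1 nM E2 final; same-well multiplex.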

[19] = qHTS assay to identify small molecule phospholipidosis (PLD) inducers (AID 1259344; active = well fitted curve in the direction sought with a large enough effect; an effect the other way counts as inactive or inconclusive)
Summary of the method: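 Read-out is LipidTOX Red fluorescence (ex 595/em 615) imaged in HepG2 cells after 24 h compound exposure at 37 C, with Hoechst nuclear counterstain (ex 352/em 461) allowing per-cell normalisation.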

[20] = molecular target: Estrogen receptor (Homo sapiens) (UniProt P03372); assay: qHTS assay to identify small molecule antagonists of the estrogen receptor alpha (ER-alpha) signaling pathway using the BG1 cell line in the presence of 0.1 nM 17-beta-estradiol (AID 1259244); also: nearly all actives have a fitted effect of over 50% in size
Summary of the method: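 Seeding of stripped-serum-adapted VM7Luc4E2 cells, 24 h attachment, compound transfer, then 0.1 nM final 17beta-estradiol; after 22 h incubation, ONE-Glo reagent and luminescence reading.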

Androgen receptor (Homo sapiens), sequence (P10275 whole entry, looked up): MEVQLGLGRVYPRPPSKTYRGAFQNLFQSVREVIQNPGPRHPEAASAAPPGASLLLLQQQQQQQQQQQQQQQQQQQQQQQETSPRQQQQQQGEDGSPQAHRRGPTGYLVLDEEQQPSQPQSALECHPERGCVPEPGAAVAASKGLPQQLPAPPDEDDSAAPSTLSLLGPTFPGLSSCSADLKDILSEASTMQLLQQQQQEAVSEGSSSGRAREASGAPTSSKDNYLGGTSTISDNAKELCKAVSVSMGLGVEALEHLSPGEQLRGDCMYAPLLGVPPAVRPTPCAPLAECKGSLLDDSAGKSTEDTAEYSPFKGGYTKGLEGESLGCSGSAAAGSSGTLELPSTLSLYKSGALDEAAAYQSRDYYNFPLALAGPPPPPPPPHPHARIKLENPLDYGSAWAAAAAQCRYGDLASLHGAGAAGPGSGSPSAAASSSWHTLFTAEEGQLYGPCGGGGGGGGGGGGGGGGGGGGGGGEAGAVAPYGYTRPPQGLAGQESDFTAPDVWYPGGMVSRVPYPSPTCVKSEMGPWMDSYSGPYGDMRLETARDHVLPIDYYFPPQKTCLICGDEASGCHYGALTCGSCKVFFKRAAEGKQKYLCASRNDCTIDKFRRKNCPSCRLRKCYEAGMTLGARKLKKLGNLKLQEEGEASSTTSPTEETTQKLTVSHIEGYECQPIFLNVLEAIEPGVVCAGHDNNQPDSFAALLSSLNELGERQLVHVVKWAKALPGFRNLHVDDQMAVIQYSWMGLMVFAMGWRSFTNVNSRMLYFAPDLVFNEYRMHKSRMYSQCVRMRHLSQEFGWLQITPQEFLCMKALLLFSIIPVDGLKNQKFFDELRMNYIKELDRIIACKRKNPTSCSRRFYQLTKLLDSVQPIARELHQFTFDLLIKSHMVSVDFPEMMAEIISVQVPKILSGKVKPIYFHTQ
Estrogen receptor (Homo sapiens), sequence (P03372 whole entry, looked up): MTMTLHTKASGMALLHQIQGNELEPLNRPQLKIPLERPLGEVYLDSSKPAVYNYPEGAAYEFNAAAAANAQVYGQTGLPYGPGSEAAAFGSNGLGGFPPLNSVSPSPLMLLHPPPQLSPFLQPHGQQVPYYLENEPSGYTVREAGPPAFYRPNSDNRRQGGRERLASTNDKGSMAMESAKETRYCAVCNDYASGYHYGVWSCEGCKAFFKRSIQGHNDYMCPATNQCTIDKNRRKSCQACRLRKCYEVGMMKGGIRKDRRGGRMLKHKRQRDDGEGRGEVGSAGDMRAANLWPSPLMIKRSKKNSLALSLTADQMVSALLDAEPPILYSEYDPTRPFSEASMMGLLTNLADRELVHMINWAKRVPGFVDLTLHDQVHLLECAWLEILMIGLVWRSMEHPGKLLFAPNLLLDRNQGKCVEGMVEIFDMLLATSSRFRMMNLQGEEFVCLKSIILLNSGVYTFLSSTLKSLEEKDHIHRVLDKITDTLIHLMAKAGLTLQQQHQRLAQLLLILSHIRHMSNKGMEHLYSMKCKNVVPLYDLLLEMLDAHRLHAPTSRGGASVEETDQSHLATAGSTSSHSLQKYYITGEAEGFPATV

CC1Sc2c(C(=O)O)c(=O)c3cc(F)c(N4CCNCC4)cc3n21 (stereo not drawn)
Potency [1]: inactive | Potency [2]: inactive | Potency [3]: inactive | Potency [4]: inactive | Potency [5]: inactive | Potency [6]: inactive | Potency [7]: inactive | Potency [8]: inactive | Potency [9]: inactive | Potency [10]: inactive | Potency [11]: inactive | Potency [12]: inactive | Potency [13]: inactive | Potency [14]: inactive | Potency [15]: inactive | Potency [16]: inactive | Potency [17]: inactive

C=CC(=O)OCC(C)C
Potency [1]: inactive | Potency [2]: inactive | Potency [3]: inactive | Potency [4]: inactive | Potency [5]: inactive | Potency [6]: inactive | Potency [7]: inactive | Potency [8]: inactive | Potency [9]: inactive | Potency [10]: inactive | Potency [18]: inactive | Potency [12]: inactive | Potency [14]: 19.2 µM (active) | Potency [15]: inactive | Potency [16]: inactive | Potency [17]: inactive

NCC(CC(=O)O)c1ccc(Cl)cc1 (stereo not drawn)
activity change, negative = cytotoxicity [1]: -1.28% [at 0.29 µM] | cytotoxicity increase [2]: -17.2% [at 0.29 µM] | cytotoxicity [3]: 0.813% [at 0.29 µM] | cytotoxicity increase [4]: -7.65% [at 0.29 µM] | cytotoxicity increase [5]: -12.5% [at 0.29 µM] | activity change, negative = cytotoxic [6]: -0.45% [at 0.29 µM] | activity change, negative = cytotoxicity [7]: 4.3% [at 0.29 µM] | activity change, negative = cytotoxicity [8]: 1.53% [at 0.29 µM] | activity change [9]: -9.31% [at 0.29 µM, active compounds read high] | activity change, negative = cytotoxicity [10]: -4.46% [at 0.29 µM] | activity change, negative = cytotoxicity [18]: 0.211% [at 0.349 µM] | viability change, negative = cytotoxic [12]: 0.181% [at 0.349 µM] | outcome [19]: inactive | activity change, negative = inhibition [14]: 13.2% [at 0.349 µM] | activity change, negative = cytotoxicity [15]: -1.28% [at 0.349 µM] | viability change, negative = cytotoxic [16]: 4.25% [at 0.349 µM] | viability change, negative = cytotoxic [17]: 1.24% [at 0.349 µM]

ClCCCCBr
Potency [1]: inactive | Potency [2]: inactive | Potency [3]: inactive | Potency [4]: inactive | Potency [5]: inactive | Potency [6]: inactive | Potency [7]: inactive | Potency [8]: inactive | Potency [9]: inactive | Potency [10]: inactive | Potency [11]: inactive | Potency [12]: inactive | Potency [14]: inactive | Potency [15]: inactive

CCOS(C)(=O)=O
Potency [1]: inactive | Potency [2]: inactive | Potency [3]: inactive | Potency [4]: inactive | Potency [5]: inactive | Potency [6]: inactive | Potency [7]: inactive | Potency [8]: inactive | Potency [9]: inactive | Potency [10]: inactive | Potency [11]: inactive | Potency [12]: inactive | Potency [14]: inactive | Potency [15]: inactive | Potency [16]: inactive

C=CCOC(C)=O
Potency [1]: inactive | Potency [2]: inactive | Potency [3]: inactive | Potency [4]: inactive | Potency [5]: inactive | Potency [6]: inactive | Potency [7]: inactive | Potency [8]: inactive | Potency [9]: inactive | Potency [10]: 12.1 µM (active) | Potency [18]: inactive | Potency [12]: inactive | Potency [13]: 26.9 µM (active) | Potency [14]: inactive | Potency [15]: inactive | Potency [16]: inactive | Potency [17]: inactive

c1ccoc1
Potency [1]: inactive | Potency [2]: inactive | Potency [3]: inactive | Potency [4]: inactive | Potency [5]: inactive | Potency [6]: inactive | Potency [7]: inactive | Potency [8]: inactive | Potency [9]: inactive | Potency [10]: inactive | Potency [18]: inactive | Potency [12]: inactive | Potency [20]: inactive | Potency [14]: inactive | Potency [15]: inactive | Potency [16]: inactive | Potency [17]: inactive
